# Assay results taken from the supplement of paper PMC8728848.
# Many of the other results were omitted from the sample, so the strongest signals are more common in it than they were.
# B1: RsaA-N-term (Caulobacter crescentus), P35828 (protein)
# chain: MAYTTAQLVTAYTNANLGKAPDAATTLTLDAYATQTQTGGLSDAAALTNTLKLVNSTTAVAIQTYQFFTGVAPSAAGLDFLVDSTTNTNDLNDAYYSKFAQENRFINFSINLATGAGAGATAFAAAYTGVSYAQTVATAYDKIIGNAVATAAGVDVAAAVAFLSRQANIDYLTAFVRANTPFTAAADIDLAVKAALIGTILNAATVSGIGGYATATAAMINDLSDGALSTDNAAGVNLFTAYPSSGVSGSTLSLTTGTDTLTGTANNDTFVAGEVAGDGSGWSHPQFEKGG
# Experiments:
# Assay in all cases: glycan array binding signal (z-score within array); higher = stronger binding
# Details in all cases: glycan notation: IUPAC condensed, linker removed
# [1] = target: Fuc(a1-2)Gal(b1-4)Fuc(a1-3)]GlcNAc(b1-2)Man(a1-3)[Fuc(a1-2)Gal(b1-4)[Fuc(a1-3)]GlcNAc(b1-2)Man(a1-6)]Man(b1-4)GlcNAc(b1-4)GlcNAc
# In short: (§1)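 The Consortium for Functional Glycomics database supplied 3228 glycan arrays, of which those lacking an available protein sequence were dropped. The binding signal, a within-array Z-score, was averaged across arrays of the same protein sequence and across linkers. Negative scores can be read as non-binding.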
# [2] = target: Fuc(a1-2)Gal(b1-4)GlcNAc(b1-2)Man(a1-3)[Fuc(a1-2)Gal(b1-4)GlcNAc(b1-2)Man(a1-6)]Man(b1-4)GlcNAc(b1-4)[Fuc(a1-6)]GlcNAc
# In short: as §1
# [3] = target: Fuc(a1-2)Gal(b1-4)[Fuc(a1-3)]GlcNAc(b1-2)[Fuc(a1-2)Gal(b1-4)[Fuc(a1-3)]GlcNAc(b1-4)]Man(a1-3)[Fuc(a1-2)Gal(b1-4)[Fuc(a1-3)]GlcNAc(b1-2)Man(a1-6)]Man(b1-4)GlcNAc(b1-4)GlcNAc
# In short: as §1
# [4] = target: Fuc(a1-2)Gal(b1-4)[Fuc(a1-3)]GlcNAc(b1-3)Gal(b1-4)[Fuc(a1-3)]GlcNAc(b1-3)Gal(b1-4)[Fuc(a1-3)]GlcNAc
# In short: as §1
# [5] = target: Fuc(a1-2)Gal(b1-4)[Fuc(a1-3)]GlcNAc(b1-3)GalNAc
# In short: as §1
# [6] = target: Fuc(a1-2)Gal3S(b1-4)GlcNAc
# In short: as §1
# [7] = target: Fuc(a1-2)[Gal(a1-3)]Gal(b1-3)GalNAc
# In short: as §1
# [8] = target: Fuc(a1-2)[Gal(a1-3)]Gal(b1-3)GlcNAc(b1-2)Man(a1-3)[Fuc(a1-2)[Gal(a1-3)]Gal(b1-3)GlcNAc(b1-2)Man(a1-6)]Man(b1-4)GlcNAc(b1-4)[Fuc(a1-6)]GlcNAc
# In short: as §1
# [9] = target: Fuc(a1-2)[Gal(a1-3)]Gal(b1-4)GlcNAc
# In short: as §1
# [10] = target: Fuc(a1-2)[Gal(a1-4)]Gal(b1-4)GlcNAc
# In short: as §1
# [11] = target: Fuc(a1-2)[GalNAc(a1-3)]Gal(b1-4)GlcNAc(b1-3)Gal(b1-4)GlcNAc(b1-3)Gal(b1-4)GlcNAc
# In short: as §1
# [12] = target: Gal(b1-3)GalNAc(b1-4)[Neu5Ac(a2-3)]Gal(b1-4)Glc
# In short: as §1
# [13] = target: Gal(b1-3)[Neu5Ac(b2-6)]GalNAc
# In short: as §1
# [14] = target: Gal(b1-4)GlcNAc(b1-2)Man(a1-3)[Gal(b1-4)GlcNAc(b1-2)Man(a1-6)][GlcNAc(b1-4)]Man(b1-4)GlcNAc(b1-4)[Fuc(a1-6)]GlcNAc
# In short: as §1
# [15] = target: Gal(b1-4)GlcNAc(b1-3)Gal(b1-4)GlcNAc(b1-2)Man(a1-3)[Gal(b1-4)GlcNAc(b1-3)Gal(b1-4)GlcNAc(b1-2)Man(a1-6)]Man(b1-4)GlcNAc(b1-4)GlcNAc
# In short: as §1
# [16] = target: Gal(b1-4)GlcNAc(b1-3)Gal(b1-4)GlcNAc(b1-2)Man(a1-3)[Gal(b1-4)GlcNAc(b1-3)Gal(b1-4)GlcNAc(b1-2)Man(a1-6)]Man(b1-4)GlcNAc(b1-4)[Fuc(a1-6)]GlcNAc
# In short: as §1
# Gal3S(b1-3)GalNAc = target: Gal3S(b1-3)GalNAc
# In short: as §1
# [17] = target: Gal3S(b1-3)[Fuc(a1-4)]GlcNAc
# In short: as §1
# Gal6S(b1-3)GlcNAc6S = target: Gal6S(b1-3)GlcNAc6S
# In short: as §1
# Gal6S(b1-4)Glc = target: Gal6S(b1-4)Glc
# In short: as §1
# GalNAc3S(b1-4)GlcNAc3S = target: GalNAc3S(b1-4)GlcNAc3S
# In short: as §1
# Glc(b1-4)Glc = target: Glc(b1-4)Glc
# In short: as §1
# [18] = target: GlcNAc(a1-4)Gal(b1-3)GlcNAc
# In short: as §1
# [19] = target: GlcNAc(a1-4)Gal(b1-4)GlcNAc(b1-3)Gal(b1-4)Glc
# In short: as §1
# [20] = target: GlcNAc(b1-2)[GlcNAc(b1-4)]Man(a1-3)[GlcNAc(b1-4)][GlcNAc(b1-2)[GlcNAc(b1-6)]Man(a1-6)]Man(b1-4)GlcNAc(b1-4)[Fuc(a1-6)]GlcNAc
# In short: as §1
# [21] = target: GlcNAc(b1-3)Gal(b1-4)GlcNAc(b1-2)Man(a1-3)[GlcNAc(b1-3)Gal(b1-4)GlcNAc(b1-2)Man(a1-6)]Man(b1-4)GlcNAc(b1-4)GlcNAc
# In short: as §1
# [22] = target: GlcNAc(b1-3)Gal(b1-4)GlcNAc(b1-3)Gal(b1-4)GlcNAc(b1-2)Man(a1-3)[GlcNAc(b1-3)Gal(b1-4)GlcNAc(b1-3)Gal(b1-4)GlcNAc(b1-2)Man(a1-6)]Man(b1-4)GlcNAc(b1-4)GlcNAc
# In short: as §1
# [23] = target: GlcNAc(b1-3)Gal(b1-4)GlcNAc(b1-3)Gal(b1-4)GlcNAc(b1-3)Gal(b1-4)GlcNAc(b1-2)[GlcNAc(b1-3)Gal(b1-4)GlcNAc(b1-3)Gal(b1-4)GlcNAc(b1-3)Gal(b1-4)GlcNAc(b1-6)]Man(a1-6)[GlcNAc(b1-3)Gal(b1-4)GlcNAc(b1-3)Gal(b1-4)GlcNAc(b1-3)Gal(b1-4)GlcNAc(b1-2)Man(a1-3)]Man(b1-4)GlcNAc(b1-4)[Fuc(a1-6)]GlcNAc
# In short: as §1
# [24] = target: GlcNAc(b1-4)[GlcNAc(b1-6)]GalNAc
# In short: as §1
# [25] = target: Man(a1-3)[Man(a1-6)]Man(b1-4)GlcNAc(b1-4)GlcNAc
# In short: as §1
# [26] = target: Neu5Ac(a2-3)Gal(b1-3)GalNAc(b1-4)[Neu5Ac(a2-3)]Gal(b1-4)Glc
# In short: as §1
# [27] = target: Neu5Ac(a2-3)Gal(b1-3)GalNAc6S
# In short: as §1
# [28] = target: Neu5Ac(a2-3)Gal(b1-3)GlcNAc(b1-2)Man(a1-3)[Neu5Ac(a2-3)Gal(b1-3)GlcNAc(b1-2)Man(a1-6)]Man(b1-4)GlcNAc(b1-4)GlcNAc
# In short: as §1
# [29] = target: Neu5Ac(a2-3)Gal(b1-3)[GlcNAc(b1-6)]GalNAc
# In short: as §1
# [30] = target: Neu5Ac(a2-3)Gal(b1-4)GlcNAc(b1-2)Man
# In short: as §1
# [31] = target: Neu5Ac(a2-3)Gal(b1-4)GlcNAc(b1-3)Gal(b1-4)GlcNAc(b1-3)Gal(b1-4)GlcNAc(b1-2)Man(a1-3)[Neu5Ac(a2-3)Gal(b1-4)GlcNAc(b1-3)Gal(b1-4)GlcNAc(b1-3)Gal(b1-4)GlcNAc(b1-2)Man(a1-6)]GalNAc
# In short: as §1
# [32] = target: Neu5Ac(a2-3)Gal(b1-4)GlcNAc(b1-3)Gal(b1-4)GlcNAc(b1-3)GalNAc
# In short: as §1
# [33] = target: Neu5Ac(a2-3)Gal(b1-4)GlcNAc(b1-3)Gal(b1-4)[Fuc(a1-3)]GlcNAc
# In short: as §1
# [34] = target: Neu5Ac(a2-3)Gal(b1-4)[Fuc(a1-3)]GlcNAc(b1-2)Man
# In short: as §1
# [35] = target: Neu5Ac(a2-6)Gal(b1-4)GlcNAc(b1-2)Man(a1-3)[Neu5Ac(a2-3)Gal(b1-4)GlcNAc(b1-2)Man(a1-6)]Man(b1-4)GlcNAc(b1-4)GlcNAc
# In short: as §1
# [36] = target: Neu5Ac(a2-6)Gal(b1-4)GlcNAc(b1-2)Man(a1-3)[Neu5Ac(a2-6)Gal(b1-4)GlcNAc(b1-2)Man(a1-6)]Man(b1-4)GlcNAc(b1-4)GlcNAc
# In short: as §1
# [37] = target: Neu5Ac(a2-6)Gal(b1-4)GlcNAc(b1-2)Man(a1-6)[GlcNAc(b1-2)Man(a1-3)]Man(b1-4)GlcNAc(b1-4)GlcNAc
# In short: as §1
# [38] = target: Neu5Ac(a2-6)Gal(b1-4)GlcNAc(b1-3)Gal(b1-4)GlcNAc(b1-2)Man(a1-3)[Neu5Ac(a2-6)Gal(b1-4)GlcNAc(b1-3)Gal(b1-4)GlcNAc(b1-2)Man(a1-6)]GalNAc
# In short: as §1
# [39] = target: Neu5Ac(a2-6)Gal(b1-4)GlcNAc(b1-3)Gal(b1-4)GlcNAc(b1-3)[Neu5Ac(a2-6)Gal(b1-4)GlcNAc(b1-3)Gal(b1-4)GlcNAc(b1-6)]GalNAc
# In short: as §1
# Neu5Ac(a2-6)GalNAc = target: Neu5Ac(a2-6)GalNAc
# In short: as §1
# [40] = target: Neu5Ac(a2-6)GalNAc(b1-4)GlcNAc
# In short: as §1
# [41] = target: Neu5Ac(a2-8)Neu5Ac(a2-3)Gal(b1-4)Glc
# In short: as §1
# [42] = target: Neu5Ac(a2-8)Neu5Ac(a2-3)[GalNAc(b1-4)]Gal(b1-4)Glc
# In short: as §1
binder,measurement,setting,value
B1,glycan array binding signal (z-score),[1],5.97
same,glycan array binding signal (z-score),[2],7.05
same,glycan array binding signal (z-score),[3],2.4
same,glycan array binding signal (z-score),[4],-1.26
same,glycan array binding signal (z-score),[5],-0.298
same,glycan array binding signal (z-score),[6],-0.243
same,glycan array binding signal (z-score),[7],-0.328
same,glycan array binding signal (z-score),[8],-0.025
same,glycan array binding signal (z-score),[9],1.14
same,glycan array binding signal (z-score),[10],-0.479
same,glycan array binding signal (z-score),[11],0.016
same,glycan array binding signal (z-score),[12],-0.359
same,glycan array binding signal (z-score),[13],0.215
same,glycan array binding signal (z-score),[14],-0.708
same,glycan array binding signal (z-score),[15],3.15
same,glycan array binding signal (z-score),[16],2.39
same,glycan array binding signal (z-score),Gal3S(b1-3)GalNAc,1.7
same,glycan array binding signal (z-score),[17],-0.524
same,glycan array binding signal (z-score),Gal6S(b1-3)GlcNAc6S,3.01
same,glycan array binding signal (z-score),Gal6S(b1-4)Glc,-0.512
same,glycan array binding signal (z-score),GalNAc3S(b1-4)GlcNAc3S,0.081
same,glycan array binding signal (z-score),Glc(b1-4)Glc,-0.512
same,glycan array binding signal (z-score),[18],0.008
same,glycan array binding signal (z-score),[19],-0.491
same,glycan array binding signal (z-score),[20],0.317
same,glycan array binding signal (z-score),[21],2.18
same,glycan array binding signal (z-score),[22],2.59
same,glycan array binding signal (z-score),[23],0.217
same,glycan array binding signal (z-score),[24],-0.221
same,glycan array binding signal (z-score),[25],0.174
same,glycan array binding signal (z-score),[26],-1.29
same,glycan array binding signal (z-score),[27],0.427
same,glycan array binding signal (z-score),[28],7.19
same,glycan array binding signal (z-score),[29],-1.21
same,glycan array binding signal (z-score),[30],2.51
same,glycan array binding signal (z-score),[31],-0.725
same,glycan array binding signal (z-score),[32],-1.2
same,glycan array binding signal (z-score),[33],-0.112
same,glycan array binding signal (z-score),[34],0.103
same,glycan array binding signal (z-score),[35],2.79
same,glycan array binding signal (z-score),[36],0.398
same,glycan array binding signal (z-score),[37],0.365
same,glycan array binding signal (z-score),[38],-1.33
same,glycan array binding signal (z-score),[39],-0.68
same,glycan array binding signal (z-score),Neu5Ac(a2-6)GalNAc,2.17
same,glycan array binding signal (z-score),[40],-0.593
same,glycan array binding signal (z-score),[41],-0.815
same,glycan array binding signal (z-score),[42],-0.001
